In the OligoGym collection one finds sensor-assay potency score (higher = more potent) data, which are given here for 40 sequences.
Also: reference of the scale not given here.

One experiment addresses EAPP. In words: pooled miR-30 sensor sort-seq; sequence = guide strand. The following applies: shRNA.
Sequence TCATCGTAGTACCTTGTCGGAG came in with a sensor-assay potency score (higher = more potent) of -1.04.
For the sequence TTTCTTCCACATCTGTCTCTGC, the sensor-assay potency score (higher = more potent) is -0.196.
With TATATATCATCGTAGTACCTTG, the sensor-assay potency score (higher = more potent) is -0.621.
Consider TTTATATCTTAGAACCTCCTCT, for which the sensor-assay potency score (higher = more potent) came to 0.652.
Sequence TTCATTACAAACATTGCTCTAT displayed a sensor-assay potency score (higher = more potent) of 0.525.

Another experiment has as its target EBNA1BP2. The experiment is described as above. The conditions noted are these: shRNA.
The sequence ATAGAAACTCATCTCTCGCTGG displayed a sensor-assay potency score (higher = more potent) of 0.115.
With ATCAACAGCTTTCTGGTCCTTG, the sensor-assay potency score (higher = more potent) is -0.301.
Same read-out and setting: the value for TTCATCTTCTCTCTTGTTCGTT was 0.27.
As to TCATCTTCTCTCTTGTTCGTTT, the sensor-assay potency score (higher = more potent) is -0.122.
The same measure, in the same setting: for TTAGTCTGCAGCTTCTGTCGAA the value was 0.0417; for TACATCATCATAGCTCTCCCGA, -0.31; for TATTTGACCCTTTCTTGCCAGG, -1.16.
On the same count and under the same terms, the value for TTTCTTAATAGCATTCATCATA was -1.2; that for TAGTCTGCAGCTTCTGTCGAAT was -0.943; that for TTCTGGATCAACAGCTTTCTGG was -1.11.
As for TATACCGTCGTTTAGCACTGGG, the sensor-assay potency score (higher = more potent) is -0.643.
Still for that read-out and setting: for TAGAAACTCATCTCTCGCTGGA the value was 0.612.

The target in another experiment is EBP. Described as above. The conditions noted are these: shRNA.
Consider TTGGCATCCAGCGTGCTCTGGG, for which the sensor-assay potency score (higher = more potent) is -0.0185.
Same read-out and setting: the value for TTTTGTGGCCTTGGCATCCAGC was -1.25.
As for TTCTCTTGTATCTGTGTTCTAA, the sensor-assay potency score (higher = more potent) was -0.119.
In turn, ACAAGCTGTAGAATGAAGCGGA came in with a sensor-assay potency score (higher = more potent) of 0.326.
Take TTGTCCAGTCTTAGGTGCTGAG: the sensor-assay potency score (higher = more potent) is -1.23.
Still for that read-out and setting: for ATTAGGTACAAAGTTGTCCAGT the value was -0.389; for ATGAAGACAAAGTAAAACCAGA, -0.723.
Sequence ATGGTTTCCATGCACACTGTGA displayed a sensor-assay potency score (higher = more potent) of -0.951.
TAAAACCAGAAGTAGAGAGGGT returned a sensor-assay potency score (higher = more potent) of 0.087.
In turn, TTCGTAGTAGAGAACGAACCAG came in with a sensor-assay potency score (higher = more potent) of -0.577.
Still for that read-out and setting: the value for TCGTAGTAGAGAACGAACCAGC was -1.05; that for TTGGTCTCCAAGCAGGTCTTCG was -0.868.

The target of another experiment is ECH1. The experiment is described as above. The following applies: shRNA.
Take TTGTTCTCAGTCGTGGCCTGGA: the sensor-assay potency score (higher = more potent) was -0.493.
Same read-out and setting: the value for TCTTGCTGGAAATCTCGGCCGC was -0.461; that for TGTCCATCAGGTCAATACCTGC was -1.4.
Turning to TATCGAGTGATGATGTCACGGA, the sensor-assay potency score (higher = more potent) is -0.0973.
The sequence TTGACCAGGCTCTGGTTCCCGA gave a sensor-assay potency score (higher = more potent) of -0.944.
As for TCGTCAGCCATCATCTTGCGGG, the sensor-assay potency score (higher = more potent) is -0.729.
Same read-out and setting: for TTGGGCTGCAGGATGTCCGAAG the value was -0.857; for TTGAAGGTCTCCTGGTATCGAG, -0.974.
On the same count and under the same terms, for TTTGTCTGGGAACACCCGGCTG the value was -1.1.
The sequence TTGTTCATGGCATTCCTCTTGT displayed a sensor-assay potency score (higher = more potent) of 0.382.
Same read-out and setting: the value for TTGTCTGGGAACACCCGGCTGA was 0.142.
